We go through 110 compounds from PubChem BioAssay AID651597 (National Center for Advancing Translational Sciences (NCATS), 2012).

Among all 1,100 compounds or so, about 390 (35%) were called active. Not shown: some 30% with an inconclusive outcome. The call rests on the fitted dose curve; in most records, active means well fitted inhibition curve with a large enough effect; inconclusive means small, poorly fitted or top-dose-only effect; inactive means flat fitted curve, though single readings scatter. Some of the results follow. A call without a number means that no potency is given here.
Potency means the concentration at half of the fitted maximal effect.

For this assay, the target named is Luciferin 4-monooxygenase (Photinus pyralis) (UniProt P08659). Description: qHTS of Nrf2 Activators: Hit Validation in Secondary FLuc Assay. Further: nearly all actives have a fitted effect of over 65% in size. The settings on record: firefly luciferase inhibition counter-screen, luminescence; series mostly up to 57.5 µM. An outline of the steps: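 Counter-screen on purified firefly luciferase with ATP and D-luciferin at Km concentrations; compounds flagged if they inhibit the enzyme, indicating possible reporter stabilization rather than ARE activation.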
As to `CC(=NNc1ccc2ccccc2n1)c1ccccc1O`, the Potency was 0.0169 µM (active). Next, `c1ccc(-c2noc(-c3cccc4ccccc34)n2)cc1`: 0.953 µM (active); `CS(=O)(=O)c1nc(S(=O)(=O)c2ccc(Cl)cc2)c(N2CCC3(CC2)OCCO3)s1`: “inactive”; `NS(=O)(=O)c1ccc(O)c(NC(=O)c2ccc([N+](=O)[O-])o2)c1`: 16.9 µM (active).

Take `O=C(Nc1ccc(F)cc1F)c1cc(-c2ccco2)nc2ccccc12`: the Potency is 6.75 µM (active). On to `COc1ccc(Br)cc1/C=N/Nc1ccccn1`, for which the Potency result was “inactive”. Turning to `Clc1ccccc1NN=Cc1ccccn1`, the Potency is 2.13 µM (active). Next, `Cn1c(=O)n(CCc2ccccc2)c(=O)c2c1nc1n2CCN1Cc1ccco1`: “inactive”.

As to `N/C(=N\OC(=O)c1cc(Cl)ccc1Cl)c1ccncc1`, the Potency is 15.1 µM (active). Turning to `FC(F)(F)c1nnc2c(Sc3ccccn3)nc3ccccc3n12`, the Potency result is “inactive”. With `N#C/C(=C\c1ccccc1)c1ccccn1`, the Potency was 9.53 µM (active). For `COc1cc2c(cc1OC)/C(=C/c1ccc(Cl)cc1)C(=O)OC2`, the Potency result was “inactive”. With `COC(=O)CSc1nc2ccccn2c(=O)c1C=O`, the Potency result was “inactive”. In the case of `COc1cc(-c2noc(-c3cccs3)n2)cc(OC)c1OC`, the Potency entry was “inactive”. For the compound `Cc1[nH]c2ccccc2c1N=Nc1ccccc1C(=O)O`, the Potency is 8.49 µM (active). Next, `O=C(Nc1c(O)c2ccccc2[nH]c1=O)c1ccco1`: “inactive”; `CNc1nc(N)c([N+](=O)[O-])c(Nc2cccc(Cl)c2)n1`: “inactive”; `CCn1c(=O)c([N+](=O)[O-])c(NCc2ccco2)c2ccccc21`: “inactive”. As for `CCOC(=O)c1ccsc1NC(=O)CCS(=O)(=O)c1ccccc1`, the Potency entry is “inactive”. With `Clc1ccc(Br)cc1-c1nc(-c2ccncc2)no1`, the Potency was 8.49 µM (active). In the case of `CSc1ccccc1NC(=O)c1cc(-c2cccs2)on1`, the Potency is 3.38 µM (active). The value for `COC(=O)c1scc(C)c1NC(=O)c1ccc(Cl)cc1` was “inactive”. Next, `Cc1cc(N/N=C/c2c(O)ccc3ccccc23)nc(-c2ccccc2O)n1`: 7.57 µM (active). The value for `CC1CN(c2sc(S(C)(=O)=O)nc2S(=O)(=O)c2ccc(Cl)cc2)CC(C)O1` (stereo not given) was “inactive”; that for `COc1ccc2c(c1)Cc1c-2cc(Br)c(N)c1Br` was “inactive”; that for `O=C(Nc1nc2ccsc2c(=O)s1)c1ccco1` was 10.7 µM (active). Regarding `Cc1ccc(-c2nc3cccnc3s2)cc1NC(=O)c1ccco1`, the Potency is 8.49 µM (active).

For the compound `N/C(=N\OC(=O)c1cccc2ccccc12)c1cccnc1`, the Potency entry was “inactive”. The value for `COc1ccc(N(CCCN2C(=O)c3cccc4cccc(c34)C2=O)C(=O)c2ccncc2)cc1` was “inactive”.

Consider `Fc1ccc(Nc2nc3ccccc3n3cnnc23)c(F)c1`, for which the Potency result was “inactive”. Next, `CCOc1ccsc1C(=O)NNC(=O)c1ccco1`: “inactive”.

As for `Cc1n[nH]c(=S)n1/N=C/c1ccc(-c2ccccc2[N+](=O)[O-])o1`, the Potency is 9.53 µM (active). Next, `O=C(Nc1cc(-c2nc3cc(Cl)ccc3o2)ccc1Cl)c1ccco1`: 6.01 µM (active); `Cc1ccc(S(=O)(=O)c2nc(S(C)(=O)=O)sc2N2CCC3(CC2)OCCO3)cc1`: “inactive”; `CC(C)(C)c1csc(NC(=O)CCS(=O)(=O)c2ccc(F)cc2)n1`: “inactive”. The value for `CCN(CC)CCNC(=O)C(Cl)=C1C(Cl)=C(Cl)C(Cl)=C1Cl` was “inactive”; that for `CCn1c(=NC(=O)c2ccco2)sc2cccc(F)c21` was 6.01 µM (active). Regarding `COc1nc(-c2ccccc2)cc(-c2ccccc2)n1`, the Potency result was “inactive”. Turning to `CCOc1ccc(Br)cc1-c1noc(-c2cccs2)n1`, the Potency result was “inactive”. As for `CN1C2CCC1/C(=C\c1ccccc1)C(=O)/C2=C\c1ccccc1`, the Potency result is “inactive”. Consider `Cc1ccc2cc3c(NC(=O)c4ccco4)nn(C)c3nc2c1`, for which the Potency was 12 µM (active). The value for `O=C(NCc1ccco1)c1n[nH]c(=O)c2ccccc12` was “inactive”. The value for `c1ccc2c(-c3nc4ncccc4o3)cccc2c1` was 13.5 µM (active); that for `Cc1csc2nc(NC(=O)c3ccccc3)sc(=O)c12` was 2.39 µM (active). Next, `O=C(CSc1ccc(-c2ccco2)nn1)N1CCCCCC1`: 16.9 µM (active).

In the case of `COc1ccc(S(=O)(=O)N2CCN(C(=O)c3ccc([N+](=O)[O-])o3)CC2)cc1`, the Potency entry is “inactive”. As for `CC(/C=C(\NC(=O)c1ccccc1)C(=O)N=Nc1c(O)[nH]c2ccc(C)cc12)=C\c1ccccc1`, the Potency entry is “inactive”.

As for `COC(=O)c1sccc1NC(=O)c1ccc(Br)s1`, the Potency result was “inactive”. Next, `Cc1cccc(-c2n[nH]c(=S)n2/N=C/C=C/c2ccco2)c1`: 10.7 µM (active).

`O=C(/C=C/c1ccccc1)Nc1ncn[nH]1`: the Potency is 10.7 µM (active).

For the compound `Nc1c(C(=O)Nc2ccccc2Br)sc2nc(-c3cccs3)ccc12`, the Potency is 8.49 µM (active). As to `O=C(c1ccc(S(=O)(=O)Cc2ccccc2Cl)c([N+](=O)[O-])c1)N1CCOCC1`, the Potency result is “inactive”. The value for `O=C1C(=Cc2ccccc2Cl)CCc2ccccc21` was 0.169 µM (active). For `Clc1cc(Cl)cc(Nc2ncnc(-n3cccc3)n2)c1`, the Potency result was “inactive”. For `O=C(NCc1ccco1)c1cccnc1-c1nc2ccccc2s1`, the Potency was 10.7 µM (active).

Take `COc1ccccc1Cc1c(-c2ccco2)nc2c3ccccc3ccn12`: the Potency was 0.301 µM (active). Next, `c1ccc(C2=Nn3c(nnc3-c3ccco3)SC2)cc1`: 26.9 µM (active); `N#C/C(=C\c1c(Oc2ccc(Cl)cc2)nc2ccccn2c1=O)C(=O)NC1CCS(=O)(=O)C1` (stereo not given): “inactive”. `CCOc1c(Br)cc(C(N)=O)cc1OCc1ccccc1`: the Potency result is “inactive”. As to `COc1ccc(Cl)cc1NC(=O)c1cc(-c2ccccc2O)n[nH]1`, the Potency result was “inactive”.

For the compound `CC(C)N1C/C(=C/c2cccnc2)C(=O)/C(=C/c2cccnc2)C1`, the Potency entry is “inactive”. Take `C#CCSc1nnc(-c2sc3ccccc3c2Cl)o1`: the Potency was 2.39 µM (active). The value for `Cc1cccc2cc3c(nc12)-c1ccccc1C3=O` was 10.7 µM (active). The value for `Cc1cc(Br)ccc1NC(=O)CNC(=O)Cn1ncc(Cl)c(Cl)c1=O` was “inactive”; that for `O=C(Nc1ccc2ccccc2c1)c1ccc(Br)o1` was 1.2 µM (active). Next, `COc1cc(NC(=S)Nc2ccccn2)c(OC)cc1Cl`: “inactive”; `O=c1cc(-c2ccco2)nc(SCc2cccc(Cl)c2)[nH]1`: “inactive”. Regarding `O=C(/C=C/c1ccccc1Cl)Nc1nc(-c2cccs2)ns1`, the Potency was 1.69 µM (active). The value for `COC(=O)c1ccccc1NC(=O)COCc1cc(-c2cccs2)on1` was “inactive”; that for `Cc1ccc(Cc2c(-c3ccco3)nc3c4ccccc4ccn23)cc1` was 0.239 µM (active). Take `N#C/C(=C\C=C\c1ccccc1)C(=O)NCc1cccnc1`: the Potency result was “inactive”. Next, `S=C(NNc1ccc2ccccc2c1)NC1CCCCC1`: 6.75 µM (active); `Cc1nc2sc(C(=O)c3ccccc3)c(N)c2c2c1CCCC2`: 1.9 µM (active); `COC(=O)[C@@H]1Cc2c([nH]c3ccccc23)C(C)(C)N1C(=O)CCl`: “inactive”. As to `O=C(CSc1nccc(-c2cccs2)n1)Nc1cccc(Cl)c1Cl`, the Potency entry was “inactive”. With `CC(=O)c1nn(-c2ccccc2)cc1C(=O)c1cccc(Br)c1`, the Potency entry is “inactive”. As for `Cc1ccsc1/C=N/N=C1\C(=O)Nc2ccccc21`, the Potency was 3.38 µM (active). Take `O=c1nc2c(-c3ccccc3F)n[nH]n2c2ccccc12`: the Potency is 7.57 µM (active). In the case of `Cc1ccc(-c2nc(C=Nc3ccc(O)cc3)c(O)o2)cc1`, the Potency is 2.69 µM (active). The value for `Cc1ccc(S(=O)(=O)c2nc(S(C)(=O)=O)sc2N2CC(C)OC(C)C2)cc1` (stereo not given) was “inactive”. Next, `Cc1cc(C)c2oc(-c3ccc(C)c(NC(=O)/C=C/c4ccco4)c3)nc2c1`: 2.39 µM (active); `O=C(NC(=S)Nc1ccc(Cl)cn1)c1cccs1`: 0.151 µM (active); `c1ccc(-c2nnc(-c3ccccc3)o2)cc1`: 1.9 µM (active). Take `O=C(N/N=C\C=C\c1ccco1)c1cc(-c2ccc3ccccc3c2)n[nH]1`: the Potency was 5.36 µM (active).

As to `O=[N+]([O-])c1cccc(-c2nnc(-c3ccccc3)o2)c1`, the Potency was 2.39 µM (active).

On to `FC(F)(F)c1ccccc1Cc1c(-c2ccccc2)nc2c3ccccc3ccn12`, for which the Potency is 5.36 µM (active).

As to `CC(C)N(C(=O)COC(=O)c1ccccc1C(=O)c1ccc(Cl)c([N+](=O)[O-])c1)C(C)C`, the Potency result is “inactive”.

With `CCc1c(C)sc(NC(=O)c2ccco2)c1C#N`, the Potency was 12 µM (active).

As for `Cc1ccc2cccc(NC(=S)NC(=O)c3ccccc3)c2n1`, the Potency is 6.01 µM (active). The value for `Cc1cc(SCC(=O)N/N=C/c2ccco2)nc2ccccc12` was “inactive”; that for `Brc1ccc(C2=CC(c3ccco3)n3nnnc3N2)cc1` (stereo not given) was “inactive”; that for `COc1cc(/C=N/Nc2nc3ccccc3s2)ccc1OC(=O)c1ccccc1F` was 5.36 µM (active).

For `N=c1n(CCN2CCOCC2)c2ccccc2n1CC(=O)c1cccc([N+](=O)[O-])c1`, the Potency result is “inactive”. Turning to `COc1ccccc1CNC(=O)COC(=O)c1cc(-c2ccco2)nc2ccccc12`, the Potency was 5.36 µM (active). The value for `Nc1ccc(S(=O)(=O)Nc2nccc(/C=C/c3cccc(Br)c3)n2)cc1` was “inactive”. With `N#Cc1c(-c2ccco2)cc(-c2ccccn2)nc1N`, the Potency was 12 µM (active).

For `Nc1ccccc1N1C(=O)c2cccc3cccc(c23)C1=O`, the Potency entry was “inactive”. Regarding `O=C(Nc1cc2nn(-c3ccccc3)nc2cc1Cl)c1ccco1`, the Potency is 0.849 µM (active).

For the compound `C/C(=N\Nc1ccccn1)c1cccs1`, the Potency was 2.39 µM (active). Turning to `Oc1[nH]c2ccccc2c1N=NC(=S)N1CCOCC1`, the Potency was 9.53 µM (active). The value for `Cc1ccccc1C(=O)Nc1nc2c(C)csc2c(=O)s1` was “inactive”; that for `COc1ccc(Sc2cnn(-c3ccccc3)c(=O)c2Cl)cc1` was “inactive”. The value for `COc1ccc(-c2cc3ccccc3c(=O)o2)cc1` was 0.478 µM (active); that for `Brc1cc(Cc2nnc(-c3ccccc3)o2)c(Br)s1` was “inactive”; that for `O=C(NCC1CCCO1)c1ccc([N+](=O)[O-])o1` (stereo not given) was “inactive”.

Consider `O=C(Nc1nccc(-c2cccs2)n1)c1cccs1`, for which the Potency is 10.7 µM (active). The value for `COc1ccc([N+](=O)[O-])cc1NC(=O)c1ccco1` was “inactive”.

`COc1ccc2oc3ccccc3c(=O)c2c1`: the Potency is 8.49 µM (active). With `CCOc1ccccc1NC(=O)C1COc2ccccc2O1` (stereo not given), the Potency entry was “inactive”. Next, `CCOc1cc2c(c3c1C(c1ccccc1)N(S(=O)(=O)c1ccc(C)cc1)C3)C(=O)C=CC2=O` (stereo not given): 0.601 µM (active).
